The supplement of paper PMC10849652
Targets with a hit are over-represented here; the source holds about 7,900 in all. About 0.6% of all pairs of compound and target were hits. Unmarked numbers belong to inactive results.

Tests used:
Experiment in all cases: log2 fold change, soluble protein after heating vs DMSO (PISA); higher = thermal stabilisation; K562 cells, 10 uM, 30 min; active = over 0.2 and 3.5 SD of the protein, either way, in both replicates (recomputed)
[1] = compound: NC(=O)Nc1cc(-c2cccc(F)c2)sc1C(=O)N[C@H]1CCCNC1
How it was run: (§1)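 K562 cells at 2×10^6 cells/mL were given 10 μM compound for 30 min. Aliquots then went through 3 min of heating across 48°C-58°C, were pooled, and were extracted in PBS with 0.5% NP-40 at 4°C, and the supernatant after 21,000xg for 90 min was quantified by TMTpro 16plex LC-MS/MS with channel sums equalised. Thermal stability relative to control samples, from duplicates, is given as log2 fold change.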

[2] = compound: NC(=O)c1cnc(N[C@@H]2CCCC[C@@H]2N)nc1Nc1cccc(-n2nccn2)c1
How it was run: as §1

[3] = compound: NC1(c2ccc(-c3nc4ccn5c(=O)[nH]nc5c4cc3-c3ccccc3)cc2)CCC1
How it was run: as §1

[4] = compound: NCC(=O)Nc1ccc(-n2nc(C(F)(F)F)cc2-c2ccc3c(ccc4ccccc43)c2)cc1
How it was run: as §1

[5] = compound: Nc1ccccc1NC(=O)c1ccc(CNC(=O)OCc2cccnc2)cc1 [entinostat]
How it was run: as §1

[6] = compound: O=C(CCCCCCC(=O)Nc1ccccc1)NO [vorinostat]
How it was run: as §1

[7] = compound: O=C(CCCCCCNC(=O)c1cnc(N(c2ccccc2)c2ccccc2Cl)nc1)NO [citarinostat]
How it was run: as §1

[8] = compound: O=C(O)c1ccc2c(c1)nc(Nc1cccc(Cl)c1)c1ccncc12 [silmitasertib]
How it was run: as §1

[9] = compound: O=C1NC(=O)C(c2cnc3ccccn23)=C1c1cn2c3c(cc(F)cc13)CN(C(=O)N1CCCCC1)CC2
How it was run: as §1

[10] = compound: c1cc(OCCN2CCCCC2)cc(-c2n[nH]c3ccc(-c4nnc[nH]4)cc23)c1
How it was run: as §1

[11] = compound: c1cn2cc(-c3ccc4cn[nH]c4c3)nc(Nc3ccc(N4CCOCC4)cc3)c2n1 [entospletinib]
How it was run: as §1

Chain of UniProt Q12996 (Q12996 whole entry, looked up): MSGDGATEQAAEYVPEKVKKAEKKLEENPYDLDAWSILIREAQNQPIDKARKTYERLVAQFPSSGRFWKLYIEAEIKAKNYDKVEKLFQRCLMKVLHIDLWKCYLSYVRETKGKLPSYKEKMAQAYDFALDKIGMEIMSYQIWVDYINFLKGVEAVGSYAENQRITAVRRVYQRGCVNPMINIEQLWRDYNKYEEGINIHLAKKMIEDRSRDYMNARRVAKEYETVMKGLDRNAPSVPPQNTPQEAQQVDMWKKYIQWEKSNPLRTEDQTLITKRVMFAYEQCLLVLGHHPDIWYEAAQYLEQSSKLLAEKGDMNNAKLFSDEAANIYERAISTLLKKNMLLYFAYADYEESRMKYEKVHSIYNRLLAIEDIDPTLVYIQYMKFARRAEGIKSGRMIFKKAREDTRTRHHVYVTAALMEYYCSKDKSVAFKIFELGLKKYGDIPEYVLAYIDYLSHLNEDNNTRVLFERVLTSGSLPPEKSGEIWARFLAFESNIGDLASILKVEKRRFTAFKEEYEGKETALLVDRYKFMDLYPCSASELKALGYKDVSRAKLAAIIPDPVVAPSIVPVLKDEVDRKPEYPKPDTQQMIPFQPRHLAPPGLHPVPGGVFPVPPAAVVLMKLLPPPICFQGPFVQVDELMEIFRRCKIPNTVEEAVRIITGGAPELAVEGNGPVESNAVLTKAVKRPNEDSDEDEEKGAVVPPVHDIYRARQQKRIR
Chain of UniProt Q9UNS2 (Q9UNS2 whole entry, looked up): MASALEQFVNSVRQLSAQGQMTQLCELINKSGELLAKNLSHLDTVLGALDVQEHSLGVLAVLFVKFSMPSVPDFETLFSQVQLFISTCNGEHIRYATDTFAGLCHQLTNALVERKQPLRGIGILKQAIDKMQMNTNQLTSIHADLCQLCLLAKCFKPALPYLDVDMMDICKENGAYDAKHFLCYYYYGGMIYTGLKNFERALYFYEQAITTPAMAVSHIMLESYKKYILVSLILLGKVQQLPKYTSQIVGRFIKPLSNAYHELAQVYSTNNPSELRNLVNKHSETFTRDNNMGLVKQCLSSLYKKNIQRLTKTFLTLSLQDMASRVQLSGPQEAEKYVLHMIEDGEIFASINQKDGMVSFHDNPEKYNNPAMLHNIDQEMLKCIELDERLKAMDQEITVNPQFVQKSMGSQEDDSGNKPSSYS
Chain of UniProt Q7L3B6 (Q7L3B6 whole entry, looked up): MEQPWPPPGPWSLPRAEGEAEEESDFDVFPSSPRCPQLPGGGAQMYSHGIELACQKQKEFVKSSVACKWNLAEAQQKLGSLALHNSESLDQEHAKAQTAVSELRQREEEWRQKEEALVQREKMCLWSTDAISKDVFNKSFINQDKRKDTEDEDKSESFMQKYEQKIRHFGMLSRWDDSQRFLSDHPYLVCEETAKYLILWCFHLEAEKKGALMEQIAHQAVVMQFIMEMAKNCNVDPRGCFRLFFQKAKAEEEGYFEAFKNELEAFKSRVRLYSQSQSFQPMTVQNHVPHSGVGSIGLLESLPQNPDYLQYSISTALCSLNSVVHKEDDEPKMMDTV
Chain of UniProt Q92851 (Q92851 whole entry, looked up): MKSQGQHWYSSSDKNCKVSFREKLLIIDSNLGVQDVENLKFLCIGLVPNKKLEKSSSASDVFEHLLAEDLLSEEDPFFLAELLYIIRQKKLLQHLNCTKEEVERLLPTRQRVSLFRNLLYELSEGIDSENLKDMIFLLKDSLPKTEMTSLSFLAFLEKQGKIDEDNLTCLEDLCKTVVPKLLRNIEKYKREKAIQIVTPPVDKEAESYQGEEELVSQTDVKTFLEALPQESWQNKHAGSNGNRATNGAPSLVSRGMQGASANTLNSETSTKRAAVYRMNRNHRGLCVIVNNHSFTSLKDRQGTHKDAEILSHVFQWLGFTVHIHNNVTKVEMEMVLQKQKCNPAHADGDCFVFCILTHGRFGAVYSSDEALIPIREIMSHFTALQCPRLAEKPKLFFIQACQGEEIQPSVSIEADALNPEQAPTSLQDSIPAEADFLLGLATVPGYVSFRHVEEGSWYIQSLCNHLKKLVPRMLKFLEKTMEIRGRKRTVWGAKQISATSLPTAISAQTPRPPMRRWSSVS
Chain of UniProt O95319 (O95319 whole entry, looked up): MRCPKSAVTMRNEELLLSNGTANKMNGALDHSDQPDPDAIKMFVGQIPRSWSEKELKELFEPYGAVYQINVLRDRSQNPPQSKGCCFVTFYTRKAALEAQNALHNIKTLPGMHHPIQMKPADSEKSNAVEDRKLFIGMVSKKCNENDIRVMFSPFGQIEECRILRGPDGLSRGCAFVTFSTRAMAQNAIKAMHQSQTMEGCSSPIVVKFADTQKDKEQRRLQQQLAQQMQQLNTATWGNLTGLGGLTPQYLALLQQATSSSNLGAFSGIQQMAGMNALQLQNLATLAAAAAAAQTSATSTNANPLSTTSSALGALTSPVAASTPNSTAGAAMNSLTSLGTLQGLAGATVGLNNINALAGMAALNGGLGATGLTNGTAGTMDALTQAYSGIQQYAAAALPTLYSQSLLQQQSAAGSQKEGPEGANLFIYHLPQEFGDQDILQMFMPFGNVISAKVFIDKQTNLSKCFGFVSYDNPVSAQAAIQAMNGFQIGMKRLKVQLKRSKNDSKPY
Chain of UniProt P50750 (P50750 whole entry, looked up): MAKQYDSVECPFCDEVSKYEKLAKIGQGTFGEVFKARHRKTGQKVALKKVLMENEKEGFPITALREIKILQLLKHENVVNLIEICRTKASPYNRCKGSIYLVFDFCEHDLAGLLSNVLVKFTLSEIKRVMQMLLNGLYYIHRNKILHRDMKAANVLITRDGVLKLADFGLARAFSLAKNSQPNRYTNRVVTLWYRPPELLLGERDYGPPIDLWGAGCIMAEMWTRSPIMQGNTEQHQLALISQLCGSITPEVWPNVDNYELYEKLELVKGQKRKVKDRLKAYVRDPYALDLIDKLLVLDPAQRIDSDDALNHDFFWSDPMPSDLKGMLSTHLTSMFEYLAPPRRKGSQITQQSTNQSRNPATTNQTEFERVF
Chain of UniProt Q8IWX8 (Q8IWX8 whole entry, looked up): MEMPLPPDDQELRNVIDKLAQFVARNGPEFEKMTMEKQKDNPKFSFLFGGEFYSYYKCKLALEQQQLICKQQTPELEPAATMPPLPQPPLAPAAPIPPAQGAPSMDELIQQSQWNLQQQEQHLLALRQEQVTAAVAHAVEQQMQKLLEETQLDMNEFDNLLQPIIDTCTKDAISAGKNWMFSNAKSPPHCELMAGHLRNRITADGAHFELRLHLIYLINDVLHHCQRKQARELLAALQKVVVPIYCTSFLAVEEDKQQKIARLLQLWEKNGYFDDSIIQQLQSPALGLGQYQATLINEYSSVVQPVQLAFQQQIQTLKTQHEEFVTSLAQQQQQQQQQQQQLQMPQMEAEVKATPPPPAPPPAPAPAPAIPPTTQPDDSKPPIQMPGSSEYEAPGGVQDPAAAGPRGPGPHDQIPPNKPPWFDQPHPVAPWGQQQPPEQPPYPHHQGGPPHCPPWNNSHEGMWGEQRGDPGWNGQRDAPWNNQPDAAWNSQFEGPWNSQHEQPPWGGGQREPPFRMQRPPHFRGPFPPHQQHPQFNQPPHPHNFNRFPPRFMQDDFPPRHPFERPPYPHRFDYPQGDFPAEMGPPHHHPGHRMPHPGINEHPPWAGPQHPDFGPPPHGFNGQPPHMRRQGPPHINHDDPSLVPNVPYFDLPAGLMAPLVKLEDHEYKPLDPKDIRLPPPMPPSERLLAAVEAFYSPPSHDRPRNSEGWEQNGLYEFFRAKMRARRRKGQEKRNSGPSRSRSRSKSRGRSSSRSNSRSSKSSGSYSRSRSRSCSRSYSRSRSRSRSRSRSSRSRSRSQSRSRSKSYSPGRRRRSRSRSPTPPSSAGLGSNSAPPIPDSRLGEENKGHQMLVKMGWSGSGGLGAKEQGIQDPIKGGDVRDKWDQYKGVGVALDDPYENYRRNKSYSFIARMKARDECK
Chain of UniProt Q9Y5P4 (Q9Y5P4 whole entry, looked up): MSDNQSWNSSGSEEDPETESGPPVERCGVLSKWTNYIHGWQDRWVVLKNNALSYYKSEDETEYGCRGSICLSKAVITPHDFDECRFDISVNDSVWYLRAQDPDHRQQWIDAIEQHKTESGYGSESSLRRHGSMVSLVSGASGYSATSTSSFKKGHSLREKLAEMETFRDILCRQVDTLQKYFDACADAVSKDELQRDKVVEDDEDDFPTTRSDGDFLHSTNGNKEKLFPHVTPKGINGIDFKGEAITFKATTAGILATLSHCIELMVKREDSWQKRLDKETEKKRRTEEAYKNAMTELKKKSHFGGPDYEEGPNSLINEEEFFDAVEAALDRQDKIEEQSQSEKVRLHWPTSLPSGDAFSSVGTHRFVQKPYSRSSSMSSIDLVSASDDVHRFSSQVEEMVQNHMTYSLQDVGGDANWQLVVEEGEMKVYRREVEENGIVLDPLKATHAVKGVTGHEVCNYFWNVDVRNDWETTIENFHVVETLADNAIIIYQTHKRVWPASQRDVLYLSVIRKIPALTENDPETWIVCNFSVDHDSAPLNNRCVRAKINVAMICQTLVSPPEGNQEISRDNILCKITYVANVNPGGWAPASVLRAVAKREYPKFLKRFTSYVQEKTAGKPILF
Chain of UniProt O95628 (O95628 whole entry, looked up): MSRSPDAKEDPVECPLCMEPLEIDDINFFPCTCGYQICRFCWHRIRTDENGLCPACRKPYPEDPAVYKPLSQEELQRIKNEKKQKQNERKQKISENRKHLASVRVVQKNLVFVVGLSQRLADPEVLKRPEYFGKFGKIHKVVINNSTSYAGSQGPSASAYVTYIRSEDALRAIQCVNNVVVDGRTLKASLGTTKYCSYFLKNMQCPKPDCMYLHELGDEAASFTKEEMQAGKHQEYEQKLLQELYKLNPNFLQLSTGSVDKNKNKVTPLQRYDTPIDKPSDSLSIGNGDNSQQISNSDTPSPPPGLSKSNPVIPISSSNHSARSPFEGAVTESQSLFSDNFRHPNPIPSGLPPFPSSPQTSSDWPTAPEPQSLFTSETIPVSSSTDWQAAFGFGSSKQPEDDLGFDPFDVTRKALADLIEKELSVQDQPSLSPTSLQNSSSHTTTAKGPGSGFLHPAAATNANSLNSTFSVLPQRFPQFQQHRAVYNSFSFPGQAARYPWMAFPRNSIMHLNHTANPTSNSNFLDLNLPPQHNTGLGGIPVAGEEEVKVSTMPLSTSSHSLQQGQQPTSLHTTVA

Target | log2 fold change [1] | log2 fold change [2] | log2 fold change [3] | log2 fold change [4] | log2 fold change [5] | log2 fold change [6] | log2 fold change [7] | log2 fold change [8] | log2 fold change [9] | log2 fold change [10] | log2 fold change [11]
CELF2 isoform 3 (UniProt O95319) | -0.047 | 0.009 | 0.017 | -0.017 | -0.048 | -0.044 | 0 | 0.051 | 0.102 | -0.021 | 0.009
CHERP (UniProt Q8IWX8) | 0.015 | -0.054 | -0.096 | -0.095 | 0.129 | 0.099 | -0.001 | 0.03 | -0.121 | -0.042 | 0.026
CNOT4 isoform 6 (UniProt O95628) | 0.033 | -0.046 | -0.074 | -0.026 | -0.009 | 0.052 | 0.038 | 0.023 | -0.043 | -0.037 | -0.008
COMMD2 (UniProt Q86X83) | -0.007 | -0.034 | -0.098 | 0.039 | -0.062 | 0.049 | 0.011 | 0.053 | 0.011 | -0.08 | 0.015
CNN2 (UniProt Q99439) | -0.029 | -0.031 | -0.104 | -0.052 | 0.08 | 0.029 | 0.061 | 0.062 | -0.062 | -0.026 | -0.011
CRYM-AS1 (UniProt A6NIL9) | 0.038 | -0.014 | 0.27 | 0.042 | -0.101 | 0.014 | 0.021 | 0.031 | -0.076 | -0.135 | -0.459
COX7B (UniProt P24311) | 0.094 | -0.001 | -0.028 | 0.02 | -0.054 | 0.012 | -0.013 | 0.039 | 0.036 | -0.026 | 0.005
CERT isoform 3 (UniProt Q9Y5P4) | -0.323 (active) | -0.103 | -0.101 | -0.045 | -0.008 | -0.025 | 0.065 | 0.034 | 0 | -0.418 (active) | 0.019
CHEK1 (UniProt O14757) | 0.338 (active) | -0.225 | -0.209 | -0.032 | 0.02 | 0.037 | 0.094 | -0.011 | -0.064 | -0.276 (active) | -0.057
CSTF3 (UniProt Q12996) | 0.011 | -0.027 | -0.046 | -0.032 | -0.032 | -0.032 | -0.021 | 0.029 | 0.027 | 0.012 | -0.064
C1D (UniProt Q13901) | 0.187 | 0.322 (active) | 0 | 0.033 | -0.012 | 0.116 | 0.067 | 0.072 | 0.003 | 0.008 | -0.043
COMT (UniProt P21964) | -0.052 | 0.356 (active) | -0.015 | -0.022 | -0.022 | -0.054 | 0.052 | -0.057 | -0.086 | 0.015 | 0.017
CASP10 isoform 4 (UniProt Q92851) | -0.089 | -0.058 | -0.084 | -0.055 | -0.05 | 0.258 | 0.123 | 0.076 | 0.089 | -0.13 | 0.06
CDAN1 (UniProt Q8IWY9) | -0.033 | -0.042 | -0.192 | -0.091 | 0.051 | 0.022 | -0.011 | 0.095 | 0.036 | -0.018 | 0.023
CETN3 (UniProt O15182) | -0.016 | -0.059 | -0.031 | -0.102 | 0.033 | -0.126 | -0.002 | 0.032 | -0.1 | -0.061 | 0.025
CAMSAP1 isoform 3 (UniProt Q5T5Y3) | 0.124 | -0.048 | -0.172 | -0.466 (active) | -0.29 | -0.078 | 0.045 | 0.064 | -0.028 | -0.013 | -0.003
CSNK2A2 (UniProt P19784) | -0.069 | 0.008 | -0.052 | 0.069 | -0.015 | 0.086 | 0.011 | 0.873 (active) | -0.076 | 0.022 | 0.096
CLPP (UniProt Q16740) | 0.044 | -0.027 | 0.027 | -0.008 | 0.029 | -0.05 | 0.027 | 0.007 | 0.096 | -0.031 | 0.01
CDC37L1 (UniProt Q7L3B6) | -0.061 | -0.074 | 0.018 | 0.033 | -0.011 | -0.017 | -0.064 | 0.07 | -0.022 | -0.102 | 0.042
CLCN7 (UniProt P51798) | -0.009 | -0.162 | -0.674 (active) | -0.048 | 0.07 | 0.054 | 0.107 | 0.036 | 0.021 | -0.078 | -0.007
CHST11 (UniProt Q9NPF2) | -0.045 | 0.068 | -0.181 | 0.139 | -0.027 | 0.001 | 0.276 | -0.044 | 0.013 | 0.054 | -0.1
COPS3 isoform 2 (UniProt Q9UNS2) | -0.129 | -0.364 | -0.005 | -0.272 | -0.007 | -0.169 | -0.14 | 0 | -0.597 | 0.011 | 0.135
CA1 (UniProt P00915) | 0.01 | 0.011 | -0.013 | 0.012 | -0.011 | 0.221 (active) | 0.074 | 0.013 | -0.014 | -0.029 | 0.018
CNN1 (UniProt P51911) | -0.002 | -0.07 | -0.305 | -0.023 | 0.018 | -0.125 | 0.168 | 0.108 | -0.008 | -0.052 | -0.067
CKS1B (UniProt P61024) | -0.029 | -0.03 | -0.082 | 0.042 | -0.02 | 0.025 | 0.009 | 0.063 | -0.084 | -0.067 | 0
CDC42EP1 (UniProt Q00587) | -0.272 | -0.258 | -0.399 | -0.063 | 0.1 | 0.158 | 0.108 | -0.04 | -0.118 | -0.138 | -0.089
CDK9 isoform 2 (UniProt P50750) | -0.05 | -0.038 | -0.057 | 0.22 | 0.005 | 0.102 | -0.002 | -0.015 | 0.152 | -0.084 | 0.012
